The values that follow come from PubChem BioAssay (NCATS).

Results filed as inconclusive are left out. A call without a number means that no potency is given here. Calls of active or inactive are those of the source. Calls follow the shape of the dose curve; as a rule, active = well fitted curve in the direction sought with a large enough effect; inconclusive = small, poorly fitted or top-dose-only effect, or another doubt; inactive = no such curve, though single readings can be large; an effect the other way counts as inactive or inconclusive.

Test [1] deals with N-terminal Xaa-Pro-Lys N-methyltransferase 1 (Homo sapiens) (UniProt Q9BV86). The test can be described thus: qHTS Assay for Inhibitors of N-terminal methyltransferase 1 (NTMT1): LOPAC validation of the NTMT1 SAHH-coupled ThioGlo3 Assay (AID 1347143).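 Also: SAH from peptide methylation measured as thiol fluorescence via SAHH coupling and ThioGlo3; potency is read from the fitted curve at half-maximal effect; nearly all actives have a fitted effect of over 70% in size.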 The procedure, abridged: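 Recombinant human NTMT1 (125nM) was pre-incubated 1 min at room temperature with compounds over a concentration range, then a mix of 100uM SAM, 10uM SAHH and 15uM ThioGlo3 (concentrations in added reagent) was added. ThioGlo3 fluorescence (ex 340/em 450nm) after 30 min was normalized to the initial reading.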
Sequence of N-terminal Xaa-Pro-Lys N-methyltransferase 1 (Homo sapiens) (Q9BV86 whole entry, looked up): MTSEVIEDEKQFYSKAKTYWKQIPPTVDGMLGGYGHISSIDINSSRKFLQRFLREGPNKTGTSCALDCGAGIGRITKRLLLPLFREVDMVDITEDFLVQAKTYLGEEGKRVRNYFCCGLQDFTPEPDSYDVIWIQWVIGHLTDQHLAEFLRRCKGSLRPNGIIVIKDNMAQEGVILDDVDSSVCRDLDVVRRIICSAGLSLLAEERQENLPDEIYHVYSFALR

For test [2], the system named is Zika virus NS2B-NS3 protease. Briefly: Primary screen GU AMC qHTS for Zika virus inhibitors (AID 1347154). Also: nearly all actives have a fitted effect of over 70% in size. Also: potency is read from the fitted curve at half-maximal effect. Put shortly:
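Unlinked Zika NS2B hydrophilic domain–NS3 protease complex at 25 nM in 10 mM Tris-HCl pH 8.0, 0.01% Tween 20, with an AMC peptide substrate. Fluorescence change (340/450 nm) over 15 min at room temperature, normalized to controls, fitted to 4-parameter Hill.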
Background: qHTS replaces the single test concentration by a dilution series.

The subject of test [3] is Zika virus NS2B-NS3 protease (unlinked complex). Briefly: Primary screen GU Rhodamine qHTS for Zika virus inhibitors: Unlinked NS2B-NS3 protease assay (AID 1347159). Also: nearly all actives have a fitted effect of over 60% in size. Also: potency is read from the fitted curve at half-maximal effect. Put shortly:
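Noncovalent NS2B hydrophilic domain/NS3 protease complex (25 nM final) in 10 mM Tris-HCl pH 8.0, 0.01% Tween 20, preincubated 15 min with compounds (up to 114 microM), then 1.5 microM Rhodamine110 substrate. Fluorescence change over 15 min fitted to 4-parameter Hill.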

The test system of test [4] is Zika virus NS2B-NS3 protease (linked construct). Briefly: Primary screen NINDS Rhodamine qHTS for Zika virus inhibitors (AID 1347160). Also: nearly all actives have a fitted effect of over 55% in size. Put shortly:
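Purified NS2B-NS3 protease with the NS2B hydrophilic domain joined by a flexible linker (25 nM) in 10 mM Tris-HCl pH 8.0, 0.01% Tween 20, preincubated 15 min at RT with compound; Rhodamine110 peptide substrate 1.5 µM; fluorescence change over 15 min; 4-parameter Hill fit.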

Test [5] in a line: qHTS to identify inhibitors of the type 1 interferon - major histocompatibility complex class I in skeletal muscle: primary screen against the NCATS LOPAC collection (AID 1347405).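 Also: lytic HiBiT luminescence reporting HLA-B protein level; potency is read from the fitted curve at half-maximal effect.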 Put shortly:
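Cells: C25cl48 human myoblasts, HiBiT-tagged HLA-B*08:01, stimulated with IFN-beta 4.0 ng/ml. Compounds are titrated 1:4.3 over 7 points from 46 uM final and incubated 24 hrs; endogenous MHC class I is quantified by HiBiT lytic luminescence.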

A short description of test [6]: qHTS for inhibitors of adenylyl cyclases using a fission yeast platform: a pilot screen against the NCATS LOPAC library (AID 1347410). Put shortly:
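S. pombe CHP2027 (AC9-GNAS-PDE4D2) carrying PKA-repressed fbp1-GFP, incubated 18 h at 30C in EMM with LOPAC compounds at up to 57 uM. GFP gain-of-signal read by laser scanning cytometry; DMSO negative control.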

The target of test [7] is Furin (Homo sapiens) (UniProt P09958). The test can be described thus: Furin counterscreen qHTS for Zika virus inhibitors (AID 1347149). Also: potency is read from the fitted curve at half-maximal effect; nearly all actives have a fitted effect of over 70% in size. The procedure, abridged: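 Fluorogenic cleavage of BOC-RVRR-AMC (2 microM final, Km ~15 µM) was monitored (ex 340, em 450 nm) at 37C after 15 min RT preincubation of 5 nM furin with compounds in HEPES pH 7.0 buffer with CaCl2 and Triton X-100. Percent inhibition was fitted to a 4-parameter Hill curve.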
Sequence of Furin (Homo sapiens) (P09958 whole entry, looked up): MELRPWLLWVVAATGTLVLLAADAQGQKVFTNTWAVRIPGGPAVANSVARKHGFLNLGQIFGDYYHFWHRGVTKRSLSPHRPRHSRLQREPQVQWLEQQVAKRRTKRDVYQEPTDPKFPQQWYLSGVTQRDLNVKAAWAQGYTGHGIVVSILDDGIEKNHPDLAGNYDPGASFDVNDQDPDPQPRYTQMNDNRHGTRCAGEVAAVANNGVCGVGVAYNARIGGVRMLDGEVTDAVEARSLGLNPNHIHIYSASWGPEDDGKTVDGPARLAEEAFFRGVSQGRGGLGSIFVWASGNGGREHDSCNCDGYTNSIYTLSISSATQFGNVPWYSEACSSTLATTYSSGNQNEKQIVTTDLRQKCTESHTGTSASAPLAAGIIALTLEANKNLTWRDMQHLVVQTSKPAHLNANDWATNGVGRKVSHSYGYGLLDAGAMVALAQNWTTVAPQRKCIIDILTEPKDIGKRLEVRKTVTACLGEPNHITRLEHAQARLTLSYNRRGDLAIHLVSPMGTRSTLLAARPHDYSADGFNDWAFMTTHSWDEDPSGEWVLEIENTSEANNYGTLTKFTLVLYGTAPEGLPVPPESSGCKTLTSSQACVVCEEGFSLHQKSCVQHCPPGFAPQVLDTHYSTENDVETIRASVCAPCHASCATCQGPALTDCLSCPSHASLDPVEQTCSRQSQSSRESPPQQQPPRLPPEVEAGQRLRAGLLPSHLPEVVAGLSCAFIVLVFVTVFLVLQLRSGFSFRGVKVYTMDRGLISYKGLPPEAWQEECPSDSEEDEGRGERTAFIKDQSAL

In test [8] the test system is Zika virus NS2B-NS3 protease (unlinked complex). The test can be described thus: Confirmatory screen GU AMC qHTS for Zika virus inhibitors (AID 1347153). Also: nearly all actives have a fitted effect of over 70% in size. Put shortly: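 Unlinked NS2B-NS3 complex (25 nM) in 10 mM Tris-HCl pH 8.0, 0.01% Tween 20 preincubated 15 min with compound, then 10 microM Bz-Nle-KRR-AMC (Km 18.3 µM). Fluorescence change over 15 min, normalized, Hill-fitted.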

A short description of test [9]: Confirmatory screen NINDS Rhodamine qHTS for Zika virus inhibitors (AID 1347161). Also: potency is read from the fitted curve at half-maximal effect; nearly all actives have a fitted effect of over 60% in size. Put shortly:
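Each compound, titrated, sat 15 min with 25 nM linked protease before 1.5 microM Rhodamine110 substrate went in. Fluorescence gain over the next 15 min, in pH 8.0 Tris with Tween 20, gave Hill-fitted curves.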

The nature of test [10]: Vero cells viability qHTS for Zika virus inhibitors (AID 1347167). The procedure, abridged:
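Cells seeded at 2.5 x 10^5 cells/mL in DMEM with 4% FBS and attached overnight at 37 degrees C, then exposed to compound for 24 to 48 hours. Viability read as ATP content by CellTiter Glo luminescence.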

A short description of test [11]: qHTS to identify inhibitors of the type 1 interferon - major histocompatibility complex class I in skeletal muscle: primary screen against the NCATS Pharmaceutical Collection (AID 1347407).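 Also: luminescence of HiBiT knocked into endogenous HLA-B as interferon-induced MHC class I level.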 Put shortly: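 Immortalized human myoblasts (C25cl48) with HiBiT knocked into endogenous HLA-B*08:01 were stimulated with 4.0 ng/ml IFN-beta and treated with compounds ([…] top 46 uM) for 24 hrs at 37 C. HiBiT lytic luminescence read.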

Test [12] in a line: Confirmatory screen GU Rhodamine qHTS for Zika virus inhibitors qHTS (AID 1347157). Also: nearly all actives have a fitted effect of over 70% in size. Also: potency is read from the fitted curve at half-maximal effect. The procedure, abridged: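 Buffer 10 mM Tris-HCl pH 8.0, 0.01% Tween 20. Unlinked protease 25 nM; compound preincubation 15 min, RT, protected from light. Substrate Rhod110, 1.5 microM; ~15% conversion in 15 min.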
A short description of test [13]: Tertiary RLuc qRT-PCR qHTS assay for Zika virus inhibitors (AID 1347169). Also: top concentration of the series differs between compounds; nearly all actives have a fitted effect of over 55% in size. Put shortly: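 Vero cells (1,000/well) infected with recombinant ZIKV-RLuc (Cambodian) at MOI 1-2 after compound addition, 48-72 hrs at 37 degrees C. Live-cell Renilla luciferase substrate added; luminescence read after 1-1.5 hrs.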
Background: Real-time PCR tracks product formation cycle by cycle.

Consider `CS(=O)(=O)c1cccc(CNc2nc(Nc3ccc4c(c3)CCC(=O)N4)ncc2C(F)(F)F)c1`, for which the results for the Potency in [1] and in test [5] were 56.2 µM (active) and 5.62 µM (active), respectively. In addition, the Potency result in test [2], in test [3] and in test [4] was “inactive” each time. Moreover, the compound was classed as inactive in test [6].
Consider `CCCc1nc2c(C)cc(-c3nc4ccccc4n3C)cc2n1Cc1ccc(-c2ccccc2C(=O)O)cc1`, for which the Potency was 24.1 µM (active) in [7] and 13.9 µM (active) in test [9]. For the same compound, the Potency result in [8] and in test [2] was “inactive” in each case. Further, the compound was called inactive in [10] and in [11].
Take `Cc1cnc(Nc2ccc(OCCN3CCCC3)cc2)nc1Nc1cccc(S(=O)(=O)NC(C)(C)C)c1`: the Potency entry in test [2], in test [3] and in [4] was “inactive” throughout.
As for `Nc1nccc(-c2ccc3noc(-c4ccc(Cl)cc4)c3c2)n1`, the Potency result in test [2] was “inactive”.
Turning to `CC(c1cc2ccccc2s1)N(O)C(N)=O` (configuration not stated), in test [2], the Potency entry is “inactive”.
`Cc1c(CCOc2ccc(C(=O)O)cc2)c2cc(Cl)ccc2n1C(c1ccccc1)c1ccccc1`: the Potency entry in [2] was “inactive”.
In the case of `CCCCCCCc1ccc(CCc2cccc(O)c2C(=O)O)cc1`, the Potency in test [2] was 8.57 µM (active).
On to `Cc1ccc2c(c1)C(=O)[C@@]1(O)CCN(c3ccccc3)C1=N2`, for which, in test [2], the Potency entry was “inactive”.
For `CCN(CC)CCCC(C)Nc1nc(C)cc(Nc2ccc3nc(C)cc(N)c3c2)n1` (configuration not stated), in test [2], the Potency entry was “inactive”.
Regarding `COc1cc2c(cc1OC)CN(CCc1ccc(NC(=O)c3cccc4c(=O)c5cccc(OC)c5[nH]c34)cc1)CC2`, the Potency result in [2], in test [4] and in test [13] was “inactive” in each case. In addition, the Potency is 44.1 µM (active) in test [12], 39.8 µM (active) in test [3] and 55.5 µM (active) in test [9].
As for `Cc1cc(C=c2sc3nc4ccccc4n3c2=O)c(C)n1-c1ccccc1`, the Potency entry in [2] is “inactive”.
With `CCOc1cc(C=C2C(=O)N(c3ccccc3)N=C2C)cc(Cl)c1OCC(=O)OC`, the Potency entry in [2] was “inactive”.
Regarding `COc1nc(-c2ccc3c(c2)OCO3)n(-c2ccc(NC(=O)CSc3ccccc3)cc2)n1`, the Potency entry in [2], in test [3] and in test [4] was “inactive” each time.
As to `C[C@]12CC[C@H](O)CC1=CC[C@@H]1[C@H]2CC[C@]2(C)C(c3cccnc3)=CC[C@H]12`, the Potency entry in test [2] is “inactive”.
In the case of `O=c1ncn2nc(Sc3ccc(F)cc3F)ccc2c1-c1c(Cl)cccc1Cl`, the Potency result in test [2] was “inactive”.
Take `OCCC#Cc1nc(-c2ccc(F)cc2)c(-c2ccncc2)n1CCCc1ccccc1`: the Potency result in [2] was “inactive”.
As for `OCCn1cc(-c2cnc3nnn(Cc4ccc5ncccc5c4)c3n2)cn1`, the Potency result in test [2], in [12] and in test [4] was “inactive” throughout. The Potency in test [3] was 50.1 µM (active).
As to `CCCn1c(=O)c2[nH]c(C34CC5CC3C[C@@H](C5)C4)nc2n(CCC)c1=O`, the Potency entry in test [2] was “inactive”.
For the compound `NC(=O)C1CCCc2c1[nH]c1ccc(Cl)cc21` (configuration not stated), the Potency result in [2] is “inactive”.
In the case of `O=C1[C@H](Cc2ccc(O)cc2)N2C(=O)CCN(C(=O)NCc3ccccc3)[C@H]2CN1Cc1cccc2ccccc12`, the Potency result in test [2] was “inactive”.
